Out of some 69,000 compounds screened, about 8,600 (12%) showed an effect of 50% or more. The sample as a whole holds a higher share of strong results than the screen did.
System: Plasmodium berghei
Test: Screen against P. berghei liver stage (PbLuc), transformed with Luciferase, at 10uM
Format: functional, HepG2
Conditions: tested at 10 uM

Row | SMILES | INHIBITION
1 | COc1nccc(N2CC[C@@H](N3CCCCCC3)[C@H](O)C2)c1C#N | 42.1%
2 | CCS(=O)(=O)N1CC(=O)N(CCCc2ccccc2)CC(O)C1 (stereo not drawn) | 26.8%
3 | COC(=O)CCCNC(=O)N1CCc2c([nH]c3ccc(Cl)cc23)C1 | -50%
4 | CC1CN(C(=O)Nc2cc(C(F)(F)F)c[nH]c2=O)CCO1 (stereo not drawn) | -4.12%
5 | CC(C)c1ccsc1C(=O)N1CCCN(Cc2cscn2)CC1 | 2.61%
6 | CSc1cccc(CN(C)C(=O)CN2CCN(c3ncccn3)CC2)c1 | 10.6%
7 | N#Cc1ccccc1OCCN1CCCC1Cn1cncn1 (stereo not drawn) | 48.1%
8 | c1cnn(CC2CCCN2c2ncnc3ccsc23)c1 (stereo not drawn) | 57.8%
9 | CCC(C)NC(=O)Nc1cccc(OCC#N)c1 (stereo not drawn) | 5.29%
10 | O=C(NCC1CC1)C1CSCN1S(=O)(=O)c1ccccc1F (stereo not drawn) | 26.6%
11 | Cc1c(S(=O)(=O)N2CCCC2c2nnc(-c3ccsc3)o2)cnn1C (stereo not drawn) | 0.4%
12 | CC(C)[C@@H]1CN(C(=O)c2ccsc2)C[C@H]1C(=O)O | 30.9%
13 | c1cc(CN2CCc3cncnc3C2)c2c(c1)OCCO2 | 41.6%
14 | Cc1nc(CN(C)c2nccc(N(C)C)n2)cs1 | 51.5%
15 | Cc1nc(NC(=O)c2c(-n3cnnn3)sc(C)c2C)sc1C | 92.5%
16 | Cc1nc(C2CCCN2CCC(=O)N2CCc3ccccc32)no1 (stereo not drawn) | 5.03%
17 | O=C(c1cc(C2CCCC2)no1)N1CCCCC1 | -12.5%
18 | COc1cc(N2CCCC(c3nccn3Cc3ccncc3)C2)ncn1 (stereo not drawn) | 54.7%
19 | CCc1nnsc1C(=O)NCCc1nnc2n1CCC2 | 14.3%
20 | O=C(Cc1cccnc1)N1CCC2(CC1)CCN(C1CCOCC1)C2 | -3.19%
21 | CCn1ccnc1CN1CCN(c2nc(C)cc(OC)n2)CC1 | 78.3%
22 | CCOCCN1C[C@H](c2cccc(OC)c2)[C@@H](N)C1 | 39.9%
23 | COc1ccc(CC(=O)N2CC[C@@H]3CN(C)S(=O)(=O)[C@@H]3CC2)cc1 | 37.5%

Row | SMILES | INHIBITION
24 | CC(C)(C)n1cc(C(=O)N2CCN(Cc3ccco3)CC2)cn1 | 6.15%
25 | CC(=O)N1CCC(c2nn(C)c(=O)n2-c2ccccc2)CC1 | 35.2%
26 | CCCn1c(C)c(CC(=O)NC(C)(C)CO)c2c1CC(C)(C)CC2=O | 4.25%
27 | Cc1noc(CN(Cc2cccc(C#N)c2)Cc2ccco2)n1 | -9.82%
28 | O=C(CCc1nnc(-c2ccsc2)o1)NCC1CCN(C2CC2)C1 (stereo not drawn) | -6.04%
29 | O=C(c1ccco1)N1CCO[C@@H]2CN(CC3CC3)CC[C@@H]2C1 | 85.8%
30 | COc1ccc2c(c1)C1(CCN(Cc3cccnc3)CC1)N(C)CC2 | -27.4%
31 | CN(Cc1ccco1)Cc1cncc2c1CCN(S(C)(=O)=O)C2 | 40.1%
32 | Cc1nccn1Cc1cccc(CNC(=O)c2ccn(C)c(=O)c2)c1 | 53.8%
33 | CCN1C[C@@H]2C[C@H](C(=O)Nc3ccccc3)[C@H](C1)O2 | 1.94%
34 | O=C(CN1CCC(c2ccnn2CCO)CC1)NC1CCCC1 | -11.4%
35 | CS(=O)(=O)Nc1ccn(Cc2ccc(F)cc2Cl)n1 | 31.7%
36 | CSc1nc(N)cc(N2C[C@H]3CC[C@@H](C2)N(CC2CC2)C3=O)n1 | -65%
37 | O=C(c1ccnnc1)N1C[C@H](Oc2ccccn2)[C@H]2OCCC[C@H]21 | -15.9%
38 | Cc1noc(C)c1CN1CC[C@H]2OCC[C@@]2(C(=O)NC2CCCC2)C1 | 17.1%
39 | Cn1c(-c2ccc(F)cc2)cn2cc(C(=O)N3CC[C@@H](O)C3)nc2c1=O | 40.7%
40 | Cc1cc(C)n(C2CCCN(C(=O)c3cccc4c3OCO4)C2)n1 (stereo not drawn) | 23.7%
41 | CCS(=O)(=O)CC(=O)NC(C)c1ccccc1Oc1ccccc1 (stereo not drawn) | -3.94%
42 | CSc1ccc(-c2cc(CN)nc3ccnn23)cc1 | 13%
43 | CC(C)c1noc(CCCC(=O)NCC2CCS(=O)(=O)C2)n1 (stereo not drawn) | 21.6%
44 | CCn1cc(CN(C)S(=O)(=O)c2ccc(C(C)C)cc2)cn1 | 26.7%
45 | Cc1ccc([C@]2(O)CC[C@H]3CN(Cc4cccc(Cl)c4Cl)C[C@H]32)nc1 | 62%
46 | CC(NS(C)(=O)=O)C(=O)N(C)Cc1csc(-c2cccs2)n1 (stereo not drawn) | -102%

Row | SMILES | INHIBITION
47 | CN(Cc1cnn(C)c1)C(=O)NC1CCCC1 | 8.38%
48 | CCC(=O)NS(=O)(=O)c1cccnc1Nc1cccc(Cl)c1Cl | 42.6%
49 | COCCN1CCC2(CCCN(c3ncccn3)C2)C1 (stereo not drawn) | 48.3%
50 | CCCS(=O)(=O)NCc1cccnc1Oc1ccc(C)nc1 | 1.93%
51 | COc1ccccc1C1CCN(c2ccc3cc[nH]c3n2)CC1 | 88.2%
52 | Brc1ccc(CNCc2nnc3n2CCC3)s1 | 36.7%
53 | O=C1N(Cc2ccc(F)c(F)c2)CCCC1(O)CNCC1CCCCC1 (stereo not drawn) | 68.8%
54 | COc1cc(N2CCC3(CC2)CCN(c2cccnc2)C3=O)ncn1 | 68.4%
55 | CCn1c(O)c(C(C)=O)c2cc(C)ccc21 | 33.4%
56 | O=C(NCC1Cn2nnc(-c3ccncc3)c2CO1)c1ccc[nH]1 (stereo not drawn) | 31.4%
57 | COc1ccc(OCc2nc(C(=O)N3CC(O)C3)co2)cc1 | 33.5%
58 | CCCN(Cc1nc2ccccc2[nH]1)Cc1ccccc1OC | 82.3%
59 | COc1cc(N2C[C@H]3CN(CC(=O)N(C)C)C(=O)[C@H]3C2)ncn1 | 42.3%
60 | CNC(=O)Cn1ccc2ccc(NC(=O)C(C)CSC)cc21 (stereo not drawn) | 29.6%
61 | CCC(=O)N(CC)C(c1cccnc1)c1ccc2c(c1)CCO2 (stereo not drawn) | 37.9%
62 | CN(c1ccncn1)C1CC2(CCN(C(=O)CCc3cccs3)C2)C1 (stereo not drawn) | 37.5%
63 | C=C(C)COc1ccccc1CN1CCC(C(=O)NCC)C1 (stereo not drawn) | 3.06%
64 | O=C(c1ccc[nH]1)N1CCN(Cc2ccncc2)c2ncccc2C1 | 23.3%
65 | Cn1cnc2c1CCN(Cc1csc(-c3ccccc3)n1)C2 | 23.6%
66 | O=C(NC1CCN(c2ncccn2)CC1)c1cc2c([nH]c1=O)CCC2 | -46.5%
67 | O=C1[C@@H]2CCN(C3CCOCC3)C[C@@H]2OCCN1Cc1cccnc1 | -8.54%
68 | O=C1NCC[C@]12CN(CC1CCOCC1)C[C@H]2c1ccccc1 | 29.5%
